# This is a sample that favours compounds with a hit; in the whole collection about 21% have one here.
# Shiga inhibitor = inhibitors of Shiga toxin in Vero cells | 290,000 tested, 9.2% active | Vero cells, Shiga toxin protein synthesis inhibition reporter | inhibition, % at 38.7 µM; in the data active = inhibition mostly above about 28%, no sharp cut-off; inactive = mostly below about 43%; note: 0% is about no effect
# CHX counter-1 = counter-screen for Shiga toxin inhibitors: cycloheximide protein synthesis inhibition | max response, % | cell reporter, cycloheximide protein synthesis inhibition counterscreen | 300,000 tested, 12% active; in the data active = max response mostly above about 13%, no sharp cut-off; inactive = mostly below about 14%; note: read at 38.3 µM for the half of the compounds with a filed dose; 0% is about no effect
# Pf growth 48h = inhibits P. falciparum growth in the first generation, 48 h; P. falciparum luciferase growth in erythrocytes, 48 h; Potency, µM (highest dose often 28.7 µM), without a hit: at the top dose activity change, negative = inhibition, actives largely listed as inhibitors; 310,000 tested, 5.9% active; active = well fitted inhibition curve with a large enough effect; inconclusive = small, poorly fitted or top-dose-only effect, or another doubt; inactive = no such curve, though single readings can be large or run the other way; note: potency is the fitted concentration of half-maximal effect; % is set by controls: 0 for no effect and ±100 for the full control effect
#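 Luciferase-expressing P. falciparum in infected erythrocytes (2% hematocrit, 0.1% parasitemia final) in RPMI 1640/0.5% Albumax were exposed to compound for 48 hours at 37 C, 5% CO2; growth read as luminescence.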
# SARS PLP yeast = blocks SARS-CoV papain-like protease in a yeast assay; S. cerevisiae expressing SARS-CoV PLpro, growth rescue; Potency, µM (series often up to 32.9 µM), inactives show at the highest dose activity, positive = growth rescue, most hits filed as activators; 330,000 tested, 0.19% active; AID 485353; note: potency is the fitted concentration of half-maximal effect; 0% is about no effect; nearly all actives have a fitted effect of over 55% in size
# NS1 inh = inhibitors of influenza NS1 protein function; 270,000 tested, 0.4% active; AID 2326; Potency, µM (series often up to 46.1 µM), for the others: at the highest dose activity, positive = more growth; note: potency is the fitted concentration of half-maximal effect; actives are rising curves; nearly all actives have a fitted effect of over 50% in size
#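 A cell-based growth assay was used: compounds that relieve NS1-induced slow growth of budding yeast raise OD600. Assay medium was yeast nitrogen base with ammonium sulphate and -URA supplement, pH 6.0, with 2% galactose.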
# Pf growth 96h = P. falciparum growth inhibition at 96 hours; Potency, µM (titrated, usually from 28.7 µM), for inactives: at the top dose activity change, negative = inhibition, hits mostly inhibitors; P. falciparum luciferase reporter growth, 96 h; 320,000 tested, 6.9% active; AID 504834; active = well fitted inhibition curve with a large enough effect; inconclusive = small, poorly fitted or top-dose-only effect, or another doubt; inactive = no such curve, though single readings can be large or run the other way; note: potency is the fitted concentration of half-maximal effect; % is set by controls: 0 for no effect and ±100 for the full control effect
#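 Two-generation exposure (96 h) targets delayed-death phenotype. Reporter parasites carrying integrated firefly luciferase, in red cells at 2% hematocrit and 0.05% parasitemia final, kept at 37 C, 5% CO2; luminescence loss indicates inhibition.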
# CHX counter-2 = protein synthesis counter-screen activity for Shiga toxin hits; Cycloheximide counterscreen, protein synthesis reporter, Shiga toxin assay; shares compounds with Shiga inhibitor; Potency, µM (top dose mostly 38.3 µM), for the others: at the top dose activity (activation), most hits filed as activators; 510 tested, 3% active; note: potency is the fitted concentration of half-maximal effect; 0% is about no effect
# * marks the source's active call; other numbers are inactive results; ? = inconclusive; · = no result given; + = active, no number; [ ] = another dose, or the depositor's remark. Unless noted, calls come from the whole dose curve.
SMILES,Shiga inhibitor,CHX counter-1,Pf growth 48h,SARS PLP yeast,NS1 inh,Pf growth 96h,CHX counter-2
CCOc1ccc(C2c3cc(OC)c(OC)cc3CC(=O)N2c2ccc(OC)cc2)cc1 (stereo not drawn),-1.0,1.0,?,5.2%,10.2%,?,·
Cc1ccc2[nH]c(=O)c(CN(CCCN3CCOCC3)C(=O)Nc3ccc(Cl)cc3)cc2c1,48.0*,8.8,3.7µM*,3.6%,-10.2%,0.2%,-0.3%
COc1ccc(Nc2ccc([N+](=O)[O-])cc2[N+](=O)[O-])cc1,-6.3,-7.0,14.8%,-1.5%,3.3%,133.6%,·
COc1ccccc1CNC(=O)c1csc2c1CCCC2,38.8*,6.3,21.4%,-5.7%,·,17.4%,3.3%
CCN(c1cc(C)cc(C)c1)S(=O)(=O)c1nnc(NC(=O)C(C)C)s1,-6.8,-2.1,?,0.3%,5.5%,?,·
CC[C@@H]1Cn2c(c3nc(-c4cc(Cl)cc(Cl)c4Cl)nc-3n(C)c2=O)N1,-6.6,-5.1,·,·,·,·,·
Cc1cccc(C(=O)Nc2scc(CC(C)C)c2C(=O)O)c1,39.6*,-4.4,7.3%,-18.3%,-27.5%,-8.7%,1.3%
Cn1c(SCc2nc3ccccc3[nH]2)nnc1-c1ccccn1,4.5,11.5,0.0%,·,-0.9%,-4.9%,·
Cc1c(C(=O)OCC(=O)Nc2ccc(C(=O)N(C)C)cc2)oc2ccccc12,-4.5,1.6,18.6%,0.0%,-7.5%,46.7%,·
CC(C)(C)OC(=O)C[C@@H]1C/C=C\C[C@H](CC(=O)N[C@H](CO)Cc2ccccc2)C(=O)N[C@H](C(C)(C)C)COC1=O,·,·,·,-3.9%,·,·,·
CN(C)C(CNC(=O)CCC(=O)c1ccc(Br)cc1)c1ccccc1 (stereo not drawn),38.3*,11.2,-8.7%,-3.0%,0.5%,-2.1%,-1.3%
CCOC(=O)c1cc(S(=O)(=O)N2CCC(C)CC2)cn1C,-14.5,-2.0,16.7%,1.2%,-0.6%,15.9%,·
Cc1cc(NC(=O)Cn2nc([N+](=O)[O-])c(Br)c2C)no1,8.4,1.5,5.8%,0.6%,3.4%,-13.5%,·
Cc1cc(N/C(=N\S(=O)(=O)c2ccc(F)cc2F)c2ccccc2)no1,25.7,1.3,2.1%,0.0%,-10.1%,·,·
COc1ccc(CNC(=O)CSc2n[nH]c(C)c2[N+](=O)[O-])cc1,-3.6,-0.8,0.6%,5.3%,11.3%,-12.7%,·
O=C(Cc1c[nH]c2ccccc12)NCc1ccc(Cl)cc1,29.9*,10.1,2.5%,-1.7%,-19.8%,57.2%,7.5%
Cc1nonc1OCCCNc1ccc([N+](=O)[O-])cc1Cl,116.0*,14.5,0.1%,0.0%,·,-23.3%,?
COc1ccc(C2C(C#N)=C(C)NC3=C2C(=O)CC(C)(C)C3)c(OC)c1 (stereo not drawn),43.4*,-3.0,-28.2%,0.9%,7.0%,-16.9%,-1.9%
CCN1CCN(c2cc(C)c3cc(NC(=O)c4ccncc4)ccc3n2)CC1,-21.4,-3.2,·,-9.6%,-18.1%,-3.6%,·
CC(C)COc1ccc(/C=C2/Sc3ccccc3C2=O)cc1,-11.5,1.9,?,-0.4%,14.6%,2.7%,·
CN(C)C(=O)CCc1ccc2c3c([nH]c2c1)[C@]1(C)[C@@H](C(=O)N2CCOCC2)C[C@H](CC(=O)NCCC2=CCCCC2)C(=O)N1CC3,·,·,·,-6.8%,·,·,·
COc1ccc(CCC(=O)OCC(=O)Nc2ccc(OC)c(OC)c2)cc1OC,-8.9,-2.8,?,1.2%,-2.2%,18.7%,·
Cc1cc(SCc2cccc(Cl)c2)nc(=O)[nH]1,5.8,7.8,28.9%,6.8%,7.5%,-16.5%,·
N#CC1=C(N)SC(N)=C(C#N)C1CCC1CCCCC1,-3.8,0.7,-10.7%,-31.1%,-32.7%,3.5%[5.75 µM],·
Cn1cc(Br)c(C(=O)N2CCc3ccccc32)n1,+,8.7,25.4%,7.3%,5.6%,17.7%,6.4%
SMILES,Shiga inhibitor,CHX counter-1,Pf growth 48h,SARS PLP yeast,NS1 inh,Pf growth 96h,CHX counter-2
O=C(NCCc1c[nH]c2ccccc12)C(F)(F)F,43.4*,9.7,0.1%,-2.7%,?,37.9%,-1.2%
CC(C)Oc1ccc(S(=O)(=O)N2CCOCC2)cc1NC(=O)C1CCCCC1,·,·,?,1.1%,·,?,·
COc1ccc2nc3cc(Cl)ccc3c(NCCCN3CCN(CCCNc4c5ccc(Cl)cc5nc5ccc(OC)cc45)CC3)c2c1,34.2*,10.2,·,·,·,·,-0.3%
O=C(Nc1ccc(Cl)cc1)C1CCN(C(=O)c2cccs2)CC1,103.9*,-3.5,4.9%,-1.4%,-19.5%,6.3%,-4.9%
Cc1ccc(C)n1-c1ccc(NC(=O)c2ccccc2)cc1,32.2*,7.1,?,8.2%,6.9%,11.7µM*,?
Cc1nn(-c2ccc(C(=O)O)cc2)c2c1C(=O)CC(C)(C)C2,80.9*,-1.7,22.9%,-0.4%,-1.0%,-17.3%,-4.8%
CCOc1ccc(CN2CCN(Cc3cc4ccccc4o3)CC2CCO)cc1 (stereo not drawn),·,8.1,-26.1%,1.5%,1.3%,?,-1.1%
N#CCOC(=O)C1CSC2(c3ccc(Br)cc3)CCC(=O)N12 (stereo not drawn),-3.0,-2.4,-0.8%,0.0%,·,8.9%,·
O=C(Cc1ccccc1)Nc1nccs1,5.2,-1.4,38.0%,-0.7%,0.1%,9.0%,·
CSc1nc(C)c2cc(C)oc2n1,70.8*,-3.1,15.9%,3.1%,-14.6%,0.37µM*,-2.3%
C[C@H](NC(=O)[C@@H]1CSC2c3ccccc3C(=O)N21)C(=O)NCCc1ccc(F)cc1 (stereo partly drawn),18.2,8.1,0.0%,3.9%,?,-28.4%,·
O=C(Nc1ccc(CN2CCOCC2)cc1)c1cccc(-c2cc3ccccc3oc2=O)c1,32.0,8.8,?,0.8%,2.5%,-2.3%,·
COc1ccccc1C(=O)Nc1nnc(SCC(=O)Nc2ccc3c(c2)oc2ccccc23)s1,45.3*,1.8,57.2%,-3.0%,16.3%,?,11.3µM*
CCOc1cc(C(=O)NCc2ccccc2)ccc1OCC(=O)N1CCOCC1,21.3,1.7,-8.4%,-0.3%,·,3.1%,·
Cc1ccc([N+](=O)[O-])cc1NC(=O)CSc1nncn1-c1ccccn1,98.2*,-3.1,7.5%,-1.4%,-11.3%,107.9%,-1.6%
Cc1c(OCC(=O)NCC2CCC(C(=O)O)CC2)ccc2c(-c3ccccc3)cc(=O)oc12 (stereo not drawn),47.2,-0.7,?,0.1%,9.1%,?,·
CC(C)(C)NC(=O)c1ccc(COc2ccccc2Br)o1,34.4*,7.8,?,-15.7%,-66.3%,?,1.0%
CC[C@H](C)[C@H](NC(=O)[C@H](Cc1ccc(O)cc1)NC(=O)[C@H](Cc1cnc[nH]1)NC(=O)[C@H](CCCNC(=N)N)NC(=O)[C@H](CC(C)C)NC(=O)[C@H](C)NC(=O)[C@H](CO)NC(=O)[C@H](Cc1ccc(O)cc1)NC(=O)[C@H](Cc1ccc(O)cc1)NC(=O)[C@H](CCCNC(=N)N)NC(=O)[C@H](C)NC(=O)[C@H](CCSC)NC(=O)[C@H](CC(=O)O)NC(=O)[C@H](CCC(=O)O)NC(=O)[C@H](C)NC(=O)[C@@H]1CCCN1)C(=O)N[C@@H](CC(N)=O)C(=O)N[C@@H](CC(C)C)C(=O)N[C@H](C(=O)N[C@H](C(=O)N[C@@H](CCCNC(=N)N)C(=O)N[C@@H](CCC(N)=O)C(=O)N[C@@H](CCCNC(=N)N)C(=O)N[C@@H](Cc1ccc(O)cc1)C(N)=O)[C@@H](C)O)[C@@H](C)CC,-7.5,-1.4,·,·,·,·,·
O=C(COc1ccc2ccccc2c1)NCC1CCCO1 (stereo not drawn),39.5*,-1.9,43.6%,-0.8%,4.2%,-26.4%,3.2%
CCOc1ccc2nc(NC(=O)CN3CCN(c4ccccn4)CC3)sc2c1,55.7*,13.5,?,·,0.1%,?,3.7%
Cc1cc(Cl)ccc1NC(=O)CN1CCC(C(O)(c2ccccc2)c2ccccc2)CC1,122.3*,-5.2,?,-5.6%,-21.2%,?,-2.1%

# Screening results as filed in PubChem.
